# Compounds with a hit are over-represented: about 15% of the library has one in this group of screens.
# VP16 counter = inhibits Gal4-VP16 luciferase reporter, ROR gamma counter-screen; Potency, µM (highest dose often 53.6 µM), for inactives: at the highest dose activity, negative = inhibition, actives largely listed as inhibitors; AID 2546; Drosophila S2 Gal4-VP16 UAS-luciferase, luminescence, 20 h; hit rate 3.5% among 310,000;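 further: Gal4-VP16 expression switched on by copper sulfate through the metallothionein promoter; nearly all actives have a fitted effect of over 50% in size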
# ELG1 repair inh = blocks ELG1-dependent DNA repair in HEK293T cells. Potency, µM (series often up to 46.1 µM), inactives show top-dose activity change, negative = inhibition, usual class: inhibitors. HEK293T ELG1-luciferase reporter, luminescence, 16 h; DNA damage induced by 5-fluorouridine. hit rate 2.3% among 330,000; further: nearly all actives have a fitted effect of over 55% in size
#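 5-Fluorouridine DNA damage + compound/DMSO, 2,000 cells/well, 16 h, 37 °C/5% CO2. ONE-Glo, 30 min RT, luminescence. Readout = decrease in reporter signal.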
# RORg inh = inhibitors of mouse ROR gamma transcriptional activity; Drosophila S2 Gal4-RORgamma UAS-luciferase reporter, 20 h; Potency, µM (top dose mostly 53.6 µM), inactives show at the top dose activity change, negative = inhibition, most hits filed as inhibitors; hit rate 5.4% among 310,000; AID 2551; further: nearly all actives have a fitted effect of over 60% in size
# Target sequence (P51450 whole entry, looked up, the tested form may be a part): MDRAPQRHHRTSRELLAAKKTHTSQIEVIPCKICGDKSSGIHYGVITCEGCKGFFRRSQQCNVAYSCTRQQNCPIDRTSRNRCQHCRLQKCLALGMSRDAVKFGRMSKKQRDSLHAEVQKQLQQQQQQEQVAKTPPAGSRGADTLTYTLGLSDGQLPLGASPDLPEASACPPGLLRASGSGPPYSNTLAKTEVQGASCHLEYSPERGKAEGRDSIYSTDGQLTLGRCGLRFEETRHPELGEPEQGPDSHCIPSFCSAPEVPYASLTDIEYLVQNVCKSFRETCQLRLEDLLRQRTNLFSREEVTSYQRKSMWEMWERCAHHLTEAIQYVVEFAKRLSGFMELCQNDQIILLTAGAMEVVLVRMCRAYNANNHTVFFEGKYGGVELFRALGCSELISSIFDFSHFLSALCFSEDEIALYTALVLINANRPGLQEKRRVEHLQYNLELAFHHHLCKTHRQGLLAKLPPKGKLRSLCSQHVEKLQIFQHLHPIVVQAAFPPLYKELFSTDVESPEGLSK
#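 Stable Schneider cell line, Gal4 DNA-binding domain fused to ROR gamma, UAS-luciferase. Cmpd 1 hr RT → CuSO4 700 uM final → 20 hr RT → luciferase reagent 10 min → luminescence.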
# DT40 TDP1 no CPT = qHTS for Inhibitors of human tyrosyl-DNA phosphodiesterase 1 (TDP1): qHTS in cells in absence of CPT. DT40 Tdp1-/- hTDP1 cells, no CPT, ATP luminescence, 48 h. Potency, µM (titrated, usually from 46.2 µM), for the others: at the highest dose activity change, negative = growth inhibition, most hits filed as inhibitors. hit rate 15% among 420,000. AID 686978, 2013; further: nearly all actives have a fitted effect of over 55% in size
#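 Camptothecin absent (DMSO only). Human TDP1-complemented DT40 knockout cells, 400 cells/well, 37 °C for minimum 48 hr; ATP measured via CellTiter-Glo, 30 min dark incubation, luminescence.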
# TDP1 cell CPT = growth inhibition of DT40 Tdp1-/-;hTDP1 cells with camptothecin (screen for TDP1 inhibitors). chicken DT40 Tdp1-/-;hTDP1 cells + 20 nM CPT, ATP luminescence, 48 h. AID 686979. Potency, µM (top dose mostly 46.2 µM), inactives show at the top dose activity change, negative = growth inhibition, actives largely listed as inhibitors. hit rate 12% among 420,000; further: nearly all actives have a fitted effect of over 55% in size
#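 Cell growth measured by CellTiter-Glo luminescence after a minimum 48 h, 37 C compound exposure with 20 nM CPT in Tdp1-knockout DT40 cells stably expressing hTDP1, seeded 400/well; qHTS titration format.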
# 12-LOX inh = ALOX12 (human) lipoxygenase inhibition; purified 12hLO, xylenol orange hydroperoxide absorbance; P18054; hit rate 1.1% among 580,000; Potency, µM (titrated, usually from 108 µM), inactives show at the top dose activity change, negative = inhibition, actives largely listed as inhibitors
#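 Hydroperoxide product was detected by ferrous iron/xylenol orange as the 573 to 405 nm absorbance ratio. Arachidonic acid at 40 uM (final) was turned over for 30 min at room temperature by 150 nM human 12hLO, pH 7.0 Hepes buffer, after 15 min compound preincubation.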
# Starred values were filed as active, the others as inactive; ? = inconclusive; . = no result given; [ ] = dose if it differs, or a comment. The call rests on the fitted dose curve; in most records, active means well fitted curve in the direction sought with a large enough effect; inconclusive means small, poorly fitted or top-dose-only effect, or another doubt; inactive means no such curve, though single readings can be large; an effect the other way counts as inactive or inconclusive. On the % scale 0 is the no-effect control and ±100 the full control effect; potency means the concentration at half of the fitted maximal effect.
SMILES,VP16 counter,ELG1 repair inh,RORg inh,DT40 TDP1 no CPT,TDP1 cell CPT,12-LOX inh
O=C(c1cnc(N2CCN(c3ncccn3)CC2)c2ccccc12)N1CCN(c2ncccn2)CC1,-8%,?,38%,15µM*,15µM*,9%
O=S(=O)(c1cccnc1)N1CCC(OC2CCN(Cc3cccnc3)CC2)CC1,.,.,.,.,.,44%
CCC1CCCCN1CCCNC(=O)CSc1nc2nc(C)c(Cc3ccc(C)cc3)c(C)n2n1 (centres undefined),-5%,-16%,-16%,?,23µM*,17%
CN(Cc1cccc(C(F)(F)F)c1)C(=O)c1ccc(F)cc1,.,.,.,.,.,32%[176 µM]
CCOc1ccc(CNC(=O)c2ccc3c(c2)sc2nc(-c4ccc(OC)cc4)cn23)cc1,.,.,.,-18%,-3%,-29%
Cc1ccccc1CS(=O)(=O)c1ccc(C(=O)N2CCOCC2)cc1[N+](=O)[O-],18%,-4%,-10%,12µM*,?,16%
COc1cccc(C(c2nnnn2Cc2ccccc2)N2CCN(C(=O)c3ccco3)CC2)c1OC (centres undefined),0%,-19%,30%,23µM*,?,?
Cc1ccc2c(=O)cc(C(=O)Nc3ccc(S(=O)(=O)N4CCCC(C)C4)cc3)oc2c1C (centres undefined),.,.,.,?,?,10%
COc1cc(OC)cc(-c2c(-c3cccs3)c3cc(-c4cnc(N)nc4)ccc3n2C)c1,.,-29%,.,?,23µM*,?
CC(C)c1ccc(N=C(N)N=C(N)N)cc1,-3%,21µM*,0%,?,?,7%
COc1ccc(CN2C(=O)C(CC(=O)NCCCCc3ccccc3)CC(C(=O)N3CCCCCC3)=C2C)cc1 (centres undefined),.,.,.,21µM*,21µM*,-5%
CCCOc1ccc(C(=O)NC(=S)N2CCN(c3ncc4c(=O)c(C(=O)O)cn(CC)c4n3)CC2)cc1,.,.,.,?,23µM*,?
C#CCNC(=O)C(CCSC)NC(=O)c1ccc2ccccc2n1 (centres undefined),.,.,.,.,.,-2%
Cc1ccc(OCc2nc(C3CN(C(=O)c4cc(C)n(C)n4)C3)no2)cc1,.,.,.,.,.,46%
COc1ccc(C(c2c(O)ccc3ccccc23)N2CCOCC2)c(OC)c1 (centres undefined),-26%,?,-9%,29µM*,?,?
Cc1cccc(C(=O)N2CCC(c3noc(-c4ccncc4)n3)C2)c1 (centres undefined),.,.,.,.,.,3%
CC(C)CNC(=O)C(C)Sc1cc(C(=O)NC2CC2)c2ccccc2n1 (centres undefined),.,.,.,.,.,-2%
Cc1ccc(C2CC(c3cccs3)=NN2C(=O)CCl)cc1 (centres undefined),?,?,18µM*,2.9µM*,2.6µM*,?
O=C1CN(C(=O)COC(=O)CCS(=O)(=O)c2ccccc2Cl)c2ccccc2N1,.,1%,.,?,18µM*,-2%
CCNC(=S)N(Cc1ccco1)Cc1cc2cc(OCC)ccc2[nH]c1=O,?,?,18µM*,?,?,-13%
Cc1ccc(N2CCN(C(=O)c3ccccc3Br)CC2)c(C)c1,-10%,-13%,5%,26µM*,?,?
Cc1ccc(C(C)C)c(OCc2nnc3n2CCCCC3)c1,1%,-12%,-1%,?,?,?
O=C(O)CCc1nc(C2CCOCC2)n[nH]1,.,.,.,.,.,-11%
C=C(C)COc1ccc(-c2n[nH]c(C)c2-c2ccc(OC)cc2)c(O)c1,?,-41%,2.2µM*,?,?,?
O=C(NCc1cccc(Cl)c1)c1ccc(CS(=O)Cc2ccc(Cl)cc2)o1 (centres undefined),-2%,13µM*,14%,-3%,?,-28%
SMILES,VP16 counter,ELG1 repair inh,RORg inh,DT40 TDP1 no CPT,TDP1 cell CPT,12-LOX inh
COc1cccc(-c2csc(N3CCN(C(=O)Nc4ccccc4Cl)CC3)n2)c1,-5%,-7%,?,?,?,428%
CC(=O)c1cn(CC(=O)Nc2ccccc2)c2ccccc12,?,-3%,32%,13µM*,15µM*,14%
COc1ccccc1-c1[nH]ncc1CN1CCCN(S(=O)(=O)c2ccccc2)CCC(=O)NCC1,.,.,.,.,.,32%
CN1CCN(CCC(=O)N/N=C/c2ccccc2F)CC1,-1%,?,-1%,-1%,4%,0%
O=C(/C=C/Sc1ccc(C(F)(F)F)cn1)c1ccccc1,-10%,21%,-35%,2.3µM*,2.9µM*,?
C/C(CC(=O)Nc1ccc(Cl)c(C(F)(F)F)c1)=N\NC(N)=S,?,?,11µM*,?,?,?
COc1ccc(NC(=O)c2cc(Br)ccc2Cl)c([N+](=O)[O-])c1,-7%,8%,-8%,-15%,1%,-2%
CCOc1ccc2ccccc2c1CNCCCN1CCOCC1,.,.,.,?,-4%,?
Cc1nn(-c2nncc(-c3ccccc3)n2)c2c1C(c1cccc(O)c1)CC(=O)N2 (centres undefined),.,.,.,.,.,6%
COCCNc1nc2c([S+](=O)([O-])c3ccc(Br)cc3)nnn2c2ccccc12,.,.,.,.,.,4%[6.33 µM]
O=C1CCCc2c1[nH]c1ccc(C34CC5CC(CC(C5)C3)C4)cc21,.,.,.,.,.,20%
Nc1nc(N)c2nc(-c3ccccc3)c(N)nc2n1,?,?,?,2.1µM*,15µM*,-17%
CCN1CCN(c2nc(-c3ccccc3)nc3ccccc23)CC1,-12%,-19%,?,29µM*,?,-13%
O=c1c2ccccc2[nH]c(=S)n1C1CCCCC1,2.8µM*,?,0.89µM*,6%,-1%,215%
CC(C)C1CN(CC2CCC(N)CC2)CCC(=O)N1Cc1ccc(F)cc1 (centres undefined),.,.,.,.,.,-19%
CC(C)n1ncc2cc(NC(=O)C3CCN(S(=O)(=O)c4ccccc4)CC3)cnc21,.,.,.,.,.,40%
COc1ccc(C(=O)N2CCCC(c3nc(-c4cccnc4)no3)CCNC(=O)CC2)cn1 (centres undefined),.,.,.,.,.,60%
C=CCn1c(SCC(=O)Nc2c(C)n(C)n(-c3ccccc3)c2=O)nc2scc(-c3ccccc3)c2c1=O,4%,23µM*,11%,?,?,0%
Cc1ccc(NC(=S)NCCN(C2CCCCC2)C2CCCC2)cc1,-6%[10 µM],-10%,11µM*,?,?,-21%
COc1ccc(CCC(C)NC2CCCCCCC2)cc1 (centres undefined),-2%,-20%,-2%,?,?,24%

# Screening results from PubChem BioAssay.
